Laboratory results from the supplement of paper PMC6555819.

Assays:
Assay in all cases: PBM binding z-score (relative to random genomic background probes); higher = stronger binding; sequences stand for … in GC…GCGATTGACAGCGTAGAATGAAGG
[1] = system: FXR:RXRa (NR concentration 270 nM, RXRa partner concentration 90 nM)
Summary of the method: (§1)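 For binding z-scores, the reference was random background probes on custom Agilent 4×180K protein-binding microarrays. These arrays were incubated 1 h with ligand-free nuclear receptor dimers in PBS pH 7.4, 2% milk, 0.02% Triton X-100, 1 mM DTT, 0.2 mg/mL BSA and 0.4 mg/ml salmon testes DNA. Fluorescence was scanned after antibody detection of each partner (one per run) and regression-normalized.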

[2] = system: LXRa:RXRa (NR concentration 270 nM, RXRa partner concentration 90 nM)
Summary of the method: as §1

[3] = system: LXRa homodimer (NR concentration 270 nM)
Summary of the method: as §1

[4] = system: LXRb:RXRa (NR concentration 270 nM, RXRa partner concentration 90 nM)
Summary of the method: as §1

[5] = system: LXRb homodimer (NR concentration 270 nM)
Summary of the method: as §1

[6] = system: PPARa:RXRa (NR concentration 270 nM, RXRa partner concentration 90 nM)
Summary of the method: as §1

[7] = system: PPARg:RXRa (NR concentration 180 nM, RXRa partner concentration 90 nM)
Summary of the method: as §1

[8] = system: PPARg:RXRa 270nM:90nM, anti-RXR (NR concentration 270 nM, RXRa partner concentration 90 nM)
Summary of the method: as §1

[9] = system: PPARg:RXRa 30nM:10nM, anti-RXR (NR concentration 30 nM, RXRa partner concentration 10 nM)
Summary of the method: as §1

[10] = system: PPARg:RXRa 90nM:30nM, anti-RXR (NR concentration 90 nM, RXRa partner concentration 30 nM)
Summary of the method: as §1

[11] = system: PPARg:RXRa DBDmut IVT, anti-RXR (DBD mutation: RXRa K156A/R161A, NR concentration 270 nM, RXRa partner concentration 90 nM)
Summary of the method: as §1

[12] = system: PPARg:RXRa IVT, anti-PPARg (NR concentration 270 nM, RXRa partner concentration 90 nM)
Summary of the method: as §1

[13] = system: PPARg DBDmut:RXRa IVT, anti-PPARg (DBD mutation: PPARg1 K132A/R137A, NR concentration 270 nM, RXRa partner concentration 90 nM)
Summary of the method: as §1

[14] = system: PPARg DBDmut IVT, anti-PPARg (DBD mutation: PPARg1 K132A/R137A, NR concentration 270 nM)
Summary of the method: as §1

[15] = system: PPARg homodimer (NR concentration 180 nM)
Summary of the method: as §1

[16] = system: PXR:RXRa (NR concentration 270 nM, RXRa partner concentration 90 nM)
Summary of the method: as §1

[17] = system: PXR homodimer (NR concentration 270 nM)
Summary of the method: as §1

[18] = system: RARa:RXR (NR concentration 270 nM, RXRa partner concentration 90 nM)
Summary of the method: as §1

[19] = system: RARa homodimer (NR concentration 270 nM)
Summary of the method: as §1

[20] = system: RARb:RXRa (NR concentration 270 nM, RXRa partner concentration 90 nM)
Summary of the method: as §1

Sequence	PBM binding z-score [1]	PBM binding z-score [2]	PBM binding z-score [3]	PBM binding z-score [4]	PBM binding z-score [5]	PBM binding z-score [6]	PBM binding z-score [7]	PBM binding z-score [8]	PBM binding z-score [9]	PBM binding z-score [10]	PBM binding z-score [11]	PBM binding z-score [12]	PBM binding z-score [13]	PBM binding z-score [14]	PBM binding z-score [15]	PBM binding z-score [16]	PBM binding z-score [17]	PBM binding z-score [18]	PBM binding z-score [19]	PBM binding z-score [20]
TGAATGTGGTTATAAGATCAGGGAACGTTGCAAA	0.123	0.222	0.268	0.397	0.612	0.12	0.237	0.617	0.803	1.15	-0.328	0.343	0.967	1.11	0.749	0.00497	0.777	-0.382	1.15	0.0382
CCTACTGCGCCATCAGGTCATTGATATCAACGTT	1.39	1.32	1.7	2.2	1.17	1.73	0.376	0.994	0.212	0.573	0.542	1.25	-0.701	0.364	1.76	1.98	0.943	2.03	0.602	1.76
CCTTACGGGTCAATGTTATAGCACGGGTGGTACG	4.09	2.96	0.175	2.61	0.428	3.96	3	3.22	1.1	2.16	1.71	2.59	0.14	0.289	1.3	2.45	-0.0609	3.35	0.558	3.57
CCTACTGGGCCAAGGTCATGGATCAGTCAAAGCA	3.04	3.08	0.47	3.01	-0.724	4.32	4.52	4.76	1.8	3.69	3.36	4.9	-0.856	-0.00696	0.941	3.26	0.388	3.81	0.247	3.53
CCAGATAGGTGAAAGGTAACTCAGTCTGGTACGC	0.688	0.694	0.0245	1.14	-0.143	4.2	7.95	7.54	7.57	7.93	5.2	4.32	0.289	-0.0951	1.74	1.02	0.111	2.13	0.659	1.31
CCTCGGAGGACAACAGGAGGTCAGAGCCGCCAGA	0.835	2.03	1.67	1.17	-0.539	1.92	0.457	0.136	-0.412	-0.258	-0.218	0.369	-1.41	-1.45	1.21	1.72	0.183	1.99	-0.021	2.92
TAGCGTAGGTCATTGGGCCAGTATAGTACGCATC	4.93	3.92	0.617	2.84	0.375	4.15	3.75	3.91	1.25	2.52	1.8	3.26	0.193	-0.343	1.85	2.07	-0.335	2.36	-0.0783	3.74
